# Reference: PMC4336329 (PLoS ONE, 2015)
# The campaign covered roughly 310,000 compounds. About 14,000 (4.5%) showed an effect of 50% or more. The effect is printed as a negative number. For the sample, strong results were picked, then their nearest neighbours and some compounds at random.
# Biological target: human ether-à-go-go-related gene (hERG) potassium channel (human, UniProt Q12809)
# Assay: primary screen, population patch clamp on CHO cells stably expressing hERG; higher = less effect of the substance
# 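Further: peak tail current of the secondary pulse compared with the same well before compound.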
# Chain of human ether-à-go-go-related gene (hERG) potassium channel (Q12809 whole entry, looked up): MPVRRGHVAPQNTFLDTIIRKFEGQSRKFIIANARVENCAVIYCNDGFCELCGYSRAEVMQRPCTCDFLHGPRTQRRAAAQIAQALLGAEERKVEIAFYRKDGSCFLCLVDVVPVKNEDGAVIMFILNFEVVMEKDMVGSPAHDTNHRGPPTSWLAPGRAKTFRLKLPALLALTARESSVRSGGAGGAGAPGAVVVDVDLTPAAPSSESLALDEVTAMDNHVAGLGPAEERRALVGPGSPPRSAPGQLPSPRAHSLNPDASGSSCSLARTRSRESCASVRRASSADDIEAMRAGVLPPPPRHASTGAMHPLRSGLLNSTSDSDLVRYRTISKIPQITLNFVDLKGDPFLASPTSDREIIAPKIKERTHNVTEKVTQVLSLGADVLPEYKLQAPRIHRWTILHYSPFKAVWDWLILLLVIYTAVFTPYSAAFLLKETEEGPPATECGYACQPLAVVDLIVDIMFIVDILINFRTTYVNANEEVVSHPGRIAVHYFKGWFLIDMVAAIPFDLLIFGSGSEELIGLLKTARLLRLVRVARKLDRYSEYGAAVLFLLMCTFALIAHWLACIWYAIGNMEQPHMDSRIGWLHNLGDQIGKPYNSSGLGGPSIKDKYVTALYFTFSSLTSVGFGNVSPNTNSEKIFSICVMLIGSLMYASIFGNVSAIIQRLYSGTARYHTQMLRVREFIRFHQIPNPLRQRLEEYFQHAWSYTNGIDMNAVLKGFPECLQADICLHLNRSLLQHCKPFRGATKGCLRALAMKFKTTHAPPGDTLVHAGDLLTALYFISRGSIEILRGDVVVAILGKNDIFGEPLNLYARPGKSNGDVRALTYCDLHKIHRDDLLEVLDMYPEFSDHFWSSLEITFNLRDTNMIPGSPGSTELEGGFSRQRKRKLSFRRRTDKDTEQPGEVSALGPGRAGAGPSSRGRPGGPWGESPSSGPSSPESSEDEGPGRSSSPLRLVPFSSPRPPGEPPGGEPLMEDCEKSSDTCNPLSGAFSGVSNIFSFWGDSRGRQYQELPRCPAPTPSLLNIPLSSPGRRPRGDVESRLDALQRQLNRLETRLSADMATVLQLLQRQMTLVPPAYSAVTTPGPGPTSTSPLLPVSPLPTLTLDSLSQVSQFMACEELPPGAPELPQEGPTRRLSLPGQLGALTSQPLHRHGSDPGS
row,SMILES,"hERG current change (%, negative = inhibition) at 10uM"
1,CCCCCCCN1CCC(=O)N([C@H](CO)c2ccccc2)CC1,-63.7%
2,COc1ccc(CCNc2cc(-c3ccccc3)nc3ncnn23)cc1,-2.18%
3,CSc1nc2ccccc2n1Cc1cccc([N+](=O)[O-])c1,-44.8%
4,Cc1cccc(OCC(O)CN2CCN(C3CCCCC3)CC2)c1.Cl (stereo not drawn),-50.3%
5,O=C(NCC(c1ccco1)N1CCc2ccccc2C1)c1ccc(Cl)c([N+](=O)[O-])c1 (stereo not drawn),-55.5%
6,COc1ccc(NS(=O)(=O)c2cccc(C(=O)N3CCC3)c2)cc1,10.5%
7,Cc1nc(N2CCN(C(=O)c3ccco3)CC2)c2c3c(sc2n1)CC(C)CC3 (stereo not drawn),-63.9%
8,COc1ccccc1N1CCN(C2CCCN(Cc3cc(F)cc(F)c3)C2)CC1 (stereo not drawn),-6.62%
9,CCN(CC)CC#CC(O)(c1ccccc1)c1ccccc1,-42.5%
10,Cc1ccn2c(C(=O)N/N=C\c3ccccc3[N+](=O)[O-])c(C)nc2c1,-27.2%
11,COc1cc2c(cc1OC)C(c1ccc(Br)cc1)NC(=O)C2 (stereo not drawn),12.1%
12,C[N+]12CCC(CC1)C(C(O)(c1cccc(Cl)c1)c1cccc(Cl)c1)C2.[I-] (stereo not drawn),13.6%
13,O=c1[nH]cnc2c1nc(SCc1ccccc1)n2C1OC(CO)C(O)C1O (stereo not drawn),-2.32%
14,CCCCN(CCCNC(=O)c1ccc(CS(=O)(=O)c2c(Cl)cccc2Cl)o1)Cc1ccccc1,-66.1%
15,Cc1c(CN2CCc3c([nH]c4ccccc34)C2CC(C)C)cnn1C (stereo not drawn),-36%
16,CCOC(=O)c1c(CSc2ccc(CC)cc2)oc2ccc(O)c(CN(C)C)c12.Cl,-55.3%
17,CCCCN1C(=O)NC(=O)C2(Cc3c(nc4ccccn4c3=O)N3CCc4ccccc4C32)C1=O (stereo not drawn),-16.6%
18,Br.CCn1c(=N)n(CC(=O)c2ccc(OC)c(OC)c2)c2ccccc21,-13.7%
19,Cc1ccc(S(=O)(=O)N2CCC(=O)N(CCOC(=O)Nc3cc(C)cc(C)c3)CC2)cc1,-40.7%
20,COc1ccc2[nH]c(=O)c(CN(CCN3CCCC3)C(=O)Nc3ccccc3Cl)cc2c1,-47.6%
21,CC(C)Oc1cccc(C(=O)C2CCCN(Cc3ccc(Oc4ncccn4)cc3)C2)c1 (stereo not drawn),-62.6%
22,Cn1c(CN2CCOCC2)nc2cc(NC(=O)c3ccc(F)cc3)ccc21,-12.5%

row,SMILES,"hERG current change (%, negative = inhibition) at 10uM"
1,O=C(Oc1cccc(C(=S)N2CCOCC2)c1)c1ccc([N+](=O)[O-])cc1[N+](=O)[O-],-14.4%
2,COc1ccc(-c2[nH]ncc2CN2CCN(C(=O)c3ccco3)CC2)cc1F,-6.81%
3,Cc1c(S(=O)(=O)NCCc2ccccc2)c(=O)n(C)c(=O)n1C,-1.25%
4,O=c1oc2cc(OCc3ccc(C(F)(F)F)cc3)ccc2cc1-c1ccccn1,10.4%
5,Cc1cccc(CN2CCOCCS2(=O)=O)c1,10.2%
6,Cc1cc(C)c2nc3nc(C)cc(C)c3c(N)c2c1,-65.5%
7,OC(CNCc1ccccn1)c1ccccc1 (stereo not drawn),-3.94%
8,O=c1nc(-c2ccccc2)c2ccccc2[nH]1,-1.29%
9,O=C(COC(=O)c1ccc(F)cc1F)NC1CC1,23%
10,CC1=CCC2C(=O)N(c3ccc(OC(=O)c4ccco4)cc3)C(=O)C2C1 (stereo not drawn),12%
11,CCOC(=O)c1[nH]c(C)c(C(=O)N2CCc3ccccc32)c1C,-12.6%
12,O=C(NCCc1ccc(F)cc1)c1cc([N+](=O)[O-])ccc1N1CCOCC1,-71.4%
13,O=C(C(=C1N(Cc2ccc(Cl)nc2)CCN1Cc1ccc(Cl)nc1)[N+](=O)[O-])C(Cl)Cl,-26.6%
14,COc1ccc(-n2nc3c(N4CCC(C(=O)N5CCCCCC5)CC4)nnc(C)c3c2C)cc1,-53.7%
15,O=C(Cc1ccc(Br)cc1)OCC(=O)c1ccc2c(c1)OCCO2,13.1%
16,CN(C)c1ccc(Nc2ncnc3ccc(Br)cc23)cc1,20.4%
17,Cc1cc(C)cc(C(=O)NCCCc2ccccc2)c1,-4.26%
18,COc1cccc(N2CCN(C(=O)c3nc4nc(C)cc(C)n4n3)CC2)c1,7.28%
19,COc1ccc2[nH]c(C)c(CCN3C(=O)OC(C)(C)C3(C)O)c2c1 (stereo not drawn),9.02%
20,Br.C=CCN1C(c2ccc(Br)cc2)=CS/C1=C(/C#N)c1nnc(N2CCOCC2)n1-c1ccccc1,-13.4%
21,Cc1ccc2[nH]c(SCC(=O)N3CCOCC3)nc2c1C,8.6%
22,COc1ccccc1NC(=O)CN1CCN(CC(=O)Nc2ccc3c(c2)OCCO3)CC1,-34.4%

row,SMILES,"hERG current change (%, negative = inhibition) at 10uM"
1,O=C(COc1ccccc1Cl)Nc1ccc2c(c1)OCO2,11.1%
2,CC1CCC(C(C)C)C(OC(=O)COC(=O)c2cccn2C)C1 (stereo not drawn),16.1%
3,Cc1ccc(C(=O)NC(C(=O)Nc2ccccc2)c2ccccc2)cc1 (stereo not drawn),19.7%
4,Clc1cccc(CNCCc2c[nH]c3ccccc23)c1.O=C(O)C(=O)O,-14%
5,CCOC(=O)c1oc2ccccc2c1COC(=O)C(C)NC(=O)c1ccco1 (stereo not drawn),-16.5%
6,COc1cccc(N2CCN(C(=O)CCc3nnc4ccc(N5CCCC5)nn34)CC2)c1,-28.7%
7,CN1CC(=O)NC1=NC(=O)C12CC3CC(CC(C3)C1)C2,-8.73%
8,Cc1c(C)n(C)c2ccc(C(=O)NCCCN3CCN(c4ccc(F)cc4)CC3)cc12,-66.6%
9,CCCCCCCNC(=O)C1(CC2CC(c3ccccc3)=NO2)CCN(C(=O)c2ccccc2)CC1 (stereo not drawn),-70.9%
10,CSc1nc([O-])cc(=O)n1-c1ccc(F)cc1.[K+],2.86%
11,COc1ccc(CCC(C)N2CCC(CO)(Cc3ccccc3)CC2)cc1 (stereo not drawn),-73.4%
12,Cc1ccc(-c2[nH]nc3c2C(c2ccsc2)C(C#N)=C(N)O3)cc1 (stereo not drawn),-18.9%
13,COc1ccccc1CCCNC(=O)C1CCC(=O)N(CCCN2CCCC2=O)C1 (stereo not drawn),14%
14,CCN(CC)CCSc1nc(O)c(-c2ccccc2)c(=O)n1-c1ccccc1.Cl,12.1%
15,O=C(N/N=C/C=C/c1ccccc1)c1cnccn1,6.57%
16,COc1ccc(CN(C(=O)c2ccco2)C2CC(C)N(C)CC2C)cc1 (stereo not drawn),-53.4%
17,Cc1ccc(Cn2cc(/C=C/C(=O)O)c(-c3ccccc3)n2)cc1,6.77%
18,Cc1ccc(Sc2ccc(CN3CCCCC3)cc2[N+](=O)[O-])cc1,-27.4%
19,CCOC(=O)C1CCN(C(C(=O)NC2CCCC2)c2ccc(C)cc2)CC1 (stereo not drawn),-21.8%
20,CCOC(=O)C1CCN(CC(O)COCc2ccc3c(c2)OCO3)CC1.Cl (stereo not drawn),-46%
21,CC(CNS(=O)(=O)c1ccc2c(c1)CC(=O)N2C)c1ccccc1 (stereo not drawn),-12.3%
22,CN1Cc2cccc3c2C(Cc2ccccc2S3)C1.O=C(O)/C=C\C(=O)O (stereo not drawn),-36.6%

row,SMILES,"hERG current change (%, negative = inhibition) at 10uM"
1,COc1cc(NC(=O)c2ccc(Br)o2)ccc1NC(=O)c1ccccc1Cl,-22.4%
2,CCSc1nc2c(c(=O)[nH]c(=O)n2C)n1C/C=C(/C)Cl,-17.2%
3,Cc1sc(NC(=O)Cc2ccc3c(c2)OCO3)nc1-c1ccc2c(c1)CCN2C(=O)c1ccccc1F,-0.586%
4,CCOc1ccc(-n2c(SCc3nc(-c4cccs4)no3)nnc2-c2ccncc2)cc1,-59.7%
5,Cc1ccc2[nH]c(=O)c(CN(Cc3ccc4c(c3)OCO4)Cc3nnnn3C3CCCC3)cc2c1,4.66%
6,Cc1noc(C)c1COC(=O)CN(C)S(=O)(=O)c1ccc(Cl)cc1,-14.4%
7,COc1cc(OC)c2ccc(=O)oc2c1C(CCN1CCCC(C)C1)c1ccc(N(C)C)cc1 (stereo not drawn),-10.6%
8,CCC(=O)N1CCN(c2ccc(Cl)cc2NC(=O)c2ccc(N3CCCC3)c([N+](=O)[O-])c2)CC1,-6.9%
9,CCOC(=O)c1oc2ccccc2c1CN1CCN(C)CC1.Cl,-61.5%
10,Cc1ccc(-c2nc(CN(C)Cc3ccc4nccnc4c3)c(C)o2)s1,-10.3%
11,C=C(C)C1CC=C(CN2CCC(O)CC2)CC1 (stereo not drawn),-6.28%
12,CC(C)NC(=S)N/N=C1\CCCc2ccccc21,10.4%
13,Cc1cccc(NC(=S)NC2CC3CCC(C2)N3Cc2ccco2)c1 (stereo not drawn),-43.5%
14,CCN(CC)CCN(C(=O)c1ccc2ccccc2c1)c1nc2ccc(OC)cc2s1.Cl,-30%
15,CCOc1cccc(CN2CCCC(C(=O)Nc3ccc(-c4ccn[nH]4)cc3)C2)c1O (stereo not drawn),-29.5%
16,CC(=O)Nc1c(O)nc(C)[nH]c1=O,6.51%
17,CCOc1ccccc1NC(=O)CSc1ccc(-c2ccco2)nn1,-16.6%
18,CN(C)Cc1nc2ccccc2c(=O)n1Cc1nc(-c2cccc([N+](=O)[O-])c2)cs1,-36.9%
19,O=C(CCC(=O)N1CCOCC1)c1ccc(F)cc1,36.5%
20,Cc1cc(C(=O)Nc2nccs2)c2cc(F)ccc2n1,7.7%
21,CN1CCc2c(sc(NC(=O)c3ccco3)c2C(N)=O)C1.Cl,-17%
